Source: PubChem BioAssay
This is a sample that favours compounds with a hit; in the whole collection about 1.4% have one here.
Casp6 inh – human caspase-6 inhibitors, primary screen, biochemical, VEID-R110 fluorescence, single point, set 2. P55212. purified caspase-6, Z-VEID-R110 cleavage fluorescence. inhibition, % at 12.5 µM. 350,000 tested, 0.53% active. AID 686996, 2013;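 active = mean inhibition across replicates at least about 35%, with every replicate also reaching that limit, limit read from the data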;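 also: 0% = median of neutral control wells and 100% = no fluorescence left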
UHRF1 binding – UHRF1 methylated DNA binding inhibitors, primary screen, counter-screen for MBD2 inhibitor project, biochemical, TR-FRET, human UHRF1, single concentration; E3 ubiquitin-protein ligase UHRF1 (Homo sapiens), Q96T88; UHRF1 binding to methylated oligo; inhibition, % at 4.4 µM; 370,000 tested, 0.75% active; in the data active = inhibition above about 21%;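 also: UHRF1 SRA domain binding a hemimethylated CpG hairpin DNA probe; 0% = median of test compound wells and 100% = reference inhibitor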
MBD2 inh – inhibitors of MBD2 binding to methylated DNA, primary screen, biochemical, TR-FRET, DNA-binding domain, human; inhibition, % at 4.4 µM; MBD2 binding to methylated oligonucleotide; 370,000 tested, 0.31% active; in the data active = inhibition above about 13%
LEDGF integ inh – blockers of LEDGF/p75-dependent integrase strand transfer – biochemical, TR-FRET, high throughput, primary screen; HIV-1 integrase (with human LEDGF/p75); TR-FRET IN-LEDGF/p75 DNA integration, Eu/Cy5; inhibition, % at 3.7 µM; 370,000 tested, 0.64% active; AID 743269, 2014;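 active = inhibition above the screen-wide mean plus 3 SD, cut at about 13% in these data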;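 also: signal is the Cy5 over europium emission ratio at 671 and 618 nm; 0% = plate median of compound wells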
CASP1 counter – human caspase-1 inhibitors, dose response, selectivity assay for caspase-6 inhibitor project, biochemical, Z-YVAD-R110 fluorescence, cherry-pick, set 2; activity change, negative = inhibition, % at 35 µM; purified caspase-1, Z-YVAD-R110 cleavage fluorescence; AID 743289, 2014; shares compounds with Casp6 inh; 100 tested, under 10 active;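 active = compounds lowering fluorescence whose fitted half-maximal concentration is no more than twice their top tested dose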
Target sequence (P29466 whole entry, looked up): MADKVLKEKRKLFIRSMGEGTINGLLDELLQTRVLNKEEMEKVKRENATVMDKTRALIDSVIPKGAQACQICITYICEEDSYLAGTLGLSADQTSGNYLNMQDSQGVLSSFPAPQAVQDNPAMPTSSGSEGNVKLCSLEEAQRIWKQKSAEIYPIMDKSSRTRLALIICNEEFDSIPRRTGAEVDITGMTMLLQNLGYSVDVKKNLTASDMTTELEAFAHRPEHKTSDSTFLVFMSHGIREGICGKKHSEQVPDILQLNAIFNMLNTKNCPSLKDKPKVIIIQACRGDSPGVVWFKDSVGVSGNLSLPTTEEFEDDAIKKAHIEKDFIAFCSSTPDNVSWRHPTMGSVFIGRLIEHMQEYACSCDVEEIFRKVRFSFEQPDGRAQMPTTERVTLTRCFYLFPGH
IN multimer act – HIV-1 IN multimer formation enhancers, counter-screen for LEDGF/p75 integration inhibitor project, biochemical, TR-FRET | activation, % at 7.7 µM | shares compounds with LEDGF integ inh | 2,000 tested, 17% active | TR-FRET HIV-1 integrase multimerization; in the data active = activation above about 8.9%
TRFRET interf – TR-FRET optical interference artefacts, confirmation, artefact control for LEDGF/p75-dependent integration inhibitor project, biochemical, HIV-1 IN multimerization. shares compounds with LEDGF integ inh. TR-FRET optical interference counterscreen. inhibition, % at 7.7 µM. 2,000 tested, under 10 active;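 active = inhibition above the mean over all tested compounds plus 3 SD, which no compound reached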;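 also: 0% = integrase with antibodies and DMSO and 100% = antibodies without integrase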
IN-LEDGF confirm – inhibitors of HIV-1 IN-LEDGF/p75 DNA integration, confirmation, biochemical, TR-FRET | shares compounds with LEDGF integ inh | TR-FRET LEDGF/p75-dependent HIV-1 integration | inhibition, % at 3.7 µM | 2,000 tested, 36% active | AID 1053136, 2014; in the data active = inhibition above about 14%
Active calls of the source: *; x = no result given.

SMILES | Casp6 inh | UHRF1 binding | MBD2 inh | LEDGF integ inh | CASP1 counter | others
O=c1c(CO)cc(CO)cc(CO)c1O | 70.8* | -1.2 | -2.0 | -3.6 | 0.1
CN(CC(=O)Nc1ccccc1Cl)C(=O)COC(=O)c1ccc([N+](=O)[O-])s1 | 99.4* | -2.1 | -1.7 | 10.0 | -3.8
Cc1[nH][nH]c(=O)c1C(c1ccc(-c2ccccc2C(=O)O)o1)c1c(C)[nH][nH]c1=O | x | 13.1 | 0.3 | 5.9 | x
Nc1cc2nn(-c3ccccc3)nc2cc1Cl | 98.4* | -0.4 | -11.6 | 48.1* | 2.0
O=C(C[C@@H]1C=C[C@@H](NC(=O)C2CCOCC2)[C@@H](CO)O1)NCc1ccncc1 | 0.4 | x | x | x | x
C[C@@H]1CCCCO[C@H](CN(C)C(=O)NC2CCCCC2)[C@H](C)CN([C@@H](C)CO)C(=O)c2cc(NS(=O)(=O)c3ccc(Cl)cc3)ccc2O1 | 0.8 | x | x | x | x
O=[N+]([O-])c1ccccc1-c1ccc(/C=N/n2cnnc2)o1 | x | -1.4 | -7.1 | 0.5 | x
O=c1oc2ccccc2c2oc3cc(O)c(O)cc3c12 | 43.7* | -9.9 | -4.3 | 4.5 | -0.2
CCOC(=O)[C@H](Cc1c[nH]c2ccccc12)NC(=O)CN=[N+]=[N-] | 38.1* | x | x | x | -1.0
C[C@@H]1CN([C@@H](C)CO)C(=O)c2cc(NS(=O)(=O)c3ccc(F)cc3)ccc2O[C@@H](C)CCCCO[C@@H]1CN(C)C | -1.4 | x | x | x | x
O=C(O)CCc1ccc(-c2ccc(Br)cc2)n1CC(=O)O | 47.0* | 5.1 | 1.8 | 9.5 | 9.8
CCOc1ccc2oc(C(=O)OCC(=O)N(CC(C)C)c3c(N)n(Cc4ccccc4)c(=O)[nH]c3=O)c(C)c2c1 | 15.2 | -0.8 | -4.8 | -1.5 | x
c1ccc(CCNc2nc(-c3ccccn3)cs2)cc1 | x | -2.4 | 2.0 | 6.8 | x
Brc1ccc2nc(-c3ccco3)c(Cc3ccccc3)n2c1 | 20.7 | 10.5 | 9.5 | 2.0 | x
CN(CC(=O)Nc1c(Cl)cccc1Cl)C(=O)c1cccc(-n2cccc2)c1 | 41.7* | 22.8* | 7.4 | 2.8 | 2.5
CC1CCCCN1CCNC(=O)Cn1nc(-c2ccccc2)ccc1=O (configuration not stated) | -5.1 | -3.3 | -1.0 | -1.0 | x
O=C1Cc2ccccc2C(=O)N1 | 99.3* | -2.2 | 4.5 | 24.8* | -7.1
COc1cc(-c2ccc(Nc3ccccc3C(=O)O)c(OC)c2)ccc1Nc1ccccc1C(=O)O | 39.5* | 21.5* | 7.5 | 8.9 | -3.0
C[C@@H]1CN([C@H](C)CO)C(=O)c2cccc(NS(=O)(=O)c3ccc(F)cc3)c2O[C@@H]1CN(C)CC1CC1 | 1.6 | x | x | x | x
CCOc1ccc2nc3cc(NCc4ccc(OC)cc4)ccc3c(N)c2c1 | 73.0* | x | x | x | 3.2
C[C@H](NC(=O)[C@@H]1N[C@@H]2c3ccc(-c4cncnc4)c(=O)n3C[C@@H]2[C@H]1CO)c1ccccc1 | -1.0 | x | x | x | x
C[C@@H]1CN([C@@H](C)CO)C(=O)c2cc(NC(=O)Nc3ccc(C(F)(F)F)cc3)ccc2O[C@@H]1CN(C)Cc1ccc2c(c1)OCO2 | -1.3 | x | x | x | x
Cc1[nH]nc(S(=O)CC(=O)O)c1[N+](=O)[O-] (configuration not stated) | 40.6* | -0.1 | 0.8 | 1.2 | 9.2
